The record followed here is PubChem BioAssay (Tox21).

Unmarked numbers belong to inactive results. Results filed as inconclusive are left out. Activity calls are given as the source filed them. Unless noted, calls come from the whole dose curve; as a rule, active = well fitted curve in the direction sought with a large enough effect in the repeat runs; inconclusive = weak or mixed curves; inactive = no such curve, though single readings can be large; an effect the other way counts as inactive or inconclusive.

Experiment [1] deals with Progesterone receptor (Homo sapiens) (UniProt P06401). Description: qHTS assay to identify small molecule agonists of the progesterone receptor (PR) signaling pathway (AID 1346784; calls by dose curve; note: nearly all actives have a fitted effect of over 30% in size). The method, boiled down: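 Using charcoal-stripped serum (2%) to limit endogenous steroids, PR-UAS-bla HEK 293T cells received compounds for 16 hr at 37C after 6 hr plating; beta-lactamase FRET fluorescence was recorded following 2 hr substrate loading at room temperature.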
Sequence of Progesterone receptor (Homo sapiens) (P06401 whole entry, looked up): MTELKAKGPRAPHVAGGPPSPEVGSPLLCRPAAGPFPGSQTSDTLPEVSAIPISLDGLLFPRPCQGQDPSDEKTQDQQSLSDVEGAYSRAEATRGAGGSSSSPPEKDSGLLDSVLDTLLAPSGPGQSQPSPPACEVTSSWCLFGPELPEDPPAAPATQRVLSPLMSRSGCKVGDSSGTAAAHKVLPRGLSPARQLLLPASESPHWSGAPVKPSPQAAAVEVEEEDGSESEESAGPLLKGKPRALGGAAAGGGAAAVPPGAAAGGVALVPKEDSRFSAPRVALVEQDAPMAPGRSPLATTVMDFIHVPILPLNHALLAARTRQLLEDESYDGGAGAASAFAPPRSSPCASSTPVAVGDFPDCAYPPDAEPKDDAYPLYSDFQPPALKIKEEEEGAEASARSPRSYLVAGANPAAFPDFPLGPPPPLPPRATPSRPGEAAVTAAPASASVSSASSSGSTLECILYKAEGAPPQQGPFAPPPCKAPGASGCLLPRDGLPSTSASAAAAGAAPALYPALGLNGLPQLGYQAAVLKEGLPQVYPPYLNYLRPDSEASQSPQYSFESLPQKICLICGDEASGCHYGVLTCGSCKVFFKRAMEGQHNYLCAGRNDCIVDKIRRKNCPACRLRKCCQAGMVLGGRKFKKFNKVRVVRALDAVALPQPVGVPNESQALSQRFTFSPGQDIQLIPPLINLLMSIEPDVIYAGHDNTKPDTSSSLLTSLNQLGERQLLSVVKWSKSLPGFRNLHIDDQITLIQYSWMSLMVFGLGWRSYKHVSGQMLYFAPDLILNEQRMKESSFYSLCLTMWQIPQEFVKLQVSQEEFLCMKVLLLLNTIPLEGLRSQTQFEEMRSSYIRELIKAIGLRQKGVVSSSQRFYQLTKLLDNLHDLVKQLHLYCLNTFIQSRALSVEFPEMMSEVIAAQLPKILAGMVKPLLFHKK
On the technique in general: Quantitative high-throughput screening tests each substance at several concentrations.

For experiment [2] the target is unchanged. Put plainly: qHTS assay to identify small molecule antagonists of the progesterone receptor (PR) signaling pathway (AID 1346795; active = well fitted inhibition curve with a large enough effect in the signal ratio in the repeat runs, not every such curve was filed as active; the % refers to the signal ratio). Summed up:
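Inhibition of R5020-induced (1 nM final) beta-lactamase reporter signal in PR-UAS-bla HEK293T cells was scored by FRET fluorescence after overnight (16 hr) compound treatment.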

Experiment [3] in a line: qHTS assay to identify small molecule antagonists of the progesterone receptor (PR) signaling pathway - cell viability counter screen (AID 1346798). Note: series mostly up to about 92 µM; nearly all actives have a fitted effect of over 50% in size. The method, boiled down: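 ATP content as viability readout: CellTiter-Glo luminescence, 30 min room temperature, in PR-UAS-bla HEK293T cells after 16 hr compound/R5020 treatment at 37C and 5% CO2.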
Experiment [4] in a line: qHTS assay to identify small molecule agonists of the progesterone receptor (PR) signaling pathway - cell viability counter screen (AID 1346799; calls by dose curve; note: nearly all actives have a fitted effect of over 45% in size). The method, boiled down:
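Cytotoxicity in PR-bla HEK293T cells: 16 h compound, 37C; CellTiter-Glo added post-FRET read; luminescence after 30 min RT.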

A short description of experiment [5]: qHTS assay to identify small molecule antagonists of the TGF-beta/Smad signaling pathway - cell viability counter screen (AID 1346824). Note: nearly all actives have a fitted effect of over 50% in size. Summed up: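 SBE-bla HEK 293T cells, incubated overnight, then compound plus 0.25 ng/mL TGF-beta1 (stock added) for 5 hr at 37 C. Viability was read in the same wells by CellTiter-Glo luminescence after 30 min at room temperature.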

Experiment [6] is described as follows: qHTS assay to identify small molecule agonists of the TGF-beta/Smad signaling pathway - cell viability counter screen (AID 1346829). Note: top concentration of the series differs between compounds; nearly all actives have a fitted effect of over 45% in size. Summed up: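 SBE-bla HEK 293T cells plated overnight, compound exposure 5 hr at 37 C. Viability read in the same wells by CellTiter-Glo luminescence after 30 min at room temperature, following the beta-lactamase read.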
Experiment [7] can be described thus: qHTS assay to identify small molecule agonists of the TGF-beta/Smad signaling pathway (AID 1346859; active = well fitted activation curve with a large enough effect in the signal ratio in the repeat runs, not every such curve was filed as active; the % refers to the signal ratio; note: series mostly up to about 77 µM). Summed up:
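Stable Smad binding element-beta-lactamase HEK 293T cells; 5 hr compound exposure at 37 C under 5% CO2; 2 hr room-temperature substrate step; fluorescence excited at 405 nm, collected at 460 nm and 530 nm.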

The nature of experiment [8]: Human pregnane X receptor (PXR) small molecule agonists, qHTS cell viability counter screen (AID 1346977). Note: nearly all actives have a fitted effect of over 50% in size. The method, boiled down:
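Readout is CellTiter-Fluor fluorescence from PXR-Luc HepG2 cells. Plated cells rested 5hr, then were treated with compounds for 24hr at 37C and 5% CO2, with reagent present during the last hour.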

Experiment [9] in a line: Caspase-3/7 induction in HepG2 cells by small molecules, qHTS assay (AID 1346978). Note: nearly all actives have a fitted effect of over 15% in size. Summed up:
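Wild-type HepG2 cells, 2,000/well, settled 5 hr at 37 C and 5% CO2, then compound-treated for 17 hr; caspase-3/7 activity read by luminescent Caspase-Glo 3/7 after 30 min at room temperature.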

Experiment [10] can be described thus: Caspase-3/7 induction in CHO-K1 cells by small molecules, qHTS cell viability counter screen (AID 1346979). Note: nearly all actives have a fitted effect of over 35% in size. Note: potency is the fitted concentration of half-maximal effect. The method, boiled down: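 To flag cytotoxic compounds, treated CHO-K1 wild-type cells were given CellTiter-Fluor at 16hr and read fluorescently after 1hr at 37C; the caspase-3/7 luminescence was measured in these same wells.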
Experiment [11] is described as follows: Caspase-3/7 induction in CHO-K1 cells by small molecules, qHTS assay (AID 1346980). Note: nearly all actives have a fitted effect of over 15% in size. The method, boiled down: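 Wild-type CHO-K1 cells exposed to compounds for 17hr at 37 C, 5% CO2. Caspase-3/7 activity then measured by Caspase-Glo 3/7 luminescence after 30min at room temperature.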
Experiment [12] in a line: Caspase-3/7 induction in HepG2 cells by small molecules, qHTS cell viability counter screen (AID 1346981). Note: series mostly up to about 92 µM; nearly all actives have a fitted effect of over 30% in size. The method, boiled down: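 Wild-type HepG2 cells, 2,000/well, settled 5 hr at 37 C, 5% CO2 before compound addition. Viability read by CellTiter-Fluor fluorescence, reagent added after 16 hr compound exposure, then 1 hr at 37C, in the same wells as the caspase read.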

The target in experiment [13] is Nuclear receptor subfamily 1 group I member 2 (Homo sapiens) (UniProt O75469). Put plainly: Human pregnane X receptor (PXR) small molecule agonists, qHTS assay (AID 1346982). Note: nearly all actives have a fitted effect of over 35% in size. Note: potency is the fitted concentration of half-maximal effect. Summed up: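 PXR-Luc HepG2 reporter cells (CYP3A4-driven luciferase) in 5% charcoal-stripped FBS medium, plated 5 h before compound addition, then treated 24 h at 37C. Luciferase read by ONE-Glo luminescence after 30 min at room temperature.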
Sequence of Nuclear receptor subfamily 1 group I member 2 (Homo sapiens) (O75469 whole entry, looked up): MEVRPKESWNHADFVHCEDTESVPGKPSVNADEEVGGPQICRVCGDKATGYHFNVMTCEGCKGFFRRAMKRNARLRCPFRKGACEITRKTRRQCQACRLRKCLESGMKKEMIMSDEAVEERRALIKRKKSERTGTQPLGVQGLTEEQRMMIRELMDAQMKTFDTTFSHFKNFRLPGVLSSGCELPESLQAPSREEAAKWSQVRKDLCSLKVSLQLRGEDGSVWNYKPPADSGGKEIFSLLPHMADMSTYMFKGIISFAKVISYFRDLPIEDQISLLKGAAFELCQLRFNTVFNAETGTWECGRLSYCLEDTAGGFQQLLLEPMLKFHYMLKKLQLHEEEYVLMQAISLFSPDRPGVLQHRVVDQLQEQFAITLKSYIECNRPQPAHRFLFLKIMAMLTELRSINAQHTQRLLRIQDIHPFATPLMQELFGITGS

The target in experiment [14] is Cytochrome P450 2C19 (Homo sapiens) (UniProt P33261). Put plainly: Cytochrome P450 Family 2 Subfamily C Member 19 (CYP2C19) small molecule antagonists: luciferase reporter qHTS assay (AID 1671197). Note: series mostly up to about 120 µM; nearly all actives have a fitted effect of over 65% in size. The method, boiled down: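 P450-Glo CYP2C19 system: enzyme-substrate mix with compound 10 min at room temperature, then NADPH regeneration solution, 1 h at 37C. Proluciferin-to-luciferin conversion detected by luminescence after 20 min with detection reagent; ketoconazole as positive control.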
Sequence of Cytochrome P450 2C19 (Homo sapiens) (P33261 whole entry, looked up): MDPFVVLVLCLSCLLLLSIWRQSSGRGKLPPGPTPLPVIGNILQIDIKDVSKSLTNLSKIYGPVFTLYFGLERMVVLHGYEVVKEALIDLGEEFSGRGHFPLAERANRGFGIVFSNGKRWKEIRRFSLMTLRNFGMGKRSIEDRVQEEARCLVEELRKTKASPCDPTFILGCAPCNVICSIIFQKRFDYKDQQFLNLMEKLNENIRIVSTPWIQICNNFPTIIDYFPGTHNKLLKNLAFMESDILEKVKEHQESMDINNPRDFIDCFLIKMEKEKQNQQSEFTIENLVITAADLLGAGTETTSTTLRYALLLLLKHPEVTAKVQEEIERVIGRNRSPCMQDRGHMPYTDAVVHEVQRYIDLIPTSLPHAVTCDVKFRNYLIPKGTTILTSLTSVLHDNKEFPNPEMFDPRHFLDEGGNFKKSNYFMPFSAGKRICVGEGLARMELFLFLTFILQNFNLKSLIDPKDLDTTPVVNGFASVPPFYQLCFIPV
In general terms: A reporter such as luciferase makes a cellular process visible.

In experiment [15] the target is Thyrotropin-releasing hormone receptor (Homo sapiens) (UniProt P34981). Put plainly: qHTS assay to identify small molecule antagonists of the thyrotropin-releasing hormone receptor (TRHR) signaling pathway (AID 1346877; active = well fitted inhibition curve with a large enough effect in the repeat runs, not every such curve was filed as active; note: series mostly up to about 51 µM). Summed up: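 TRHR-expressing HEK293 cells loaded with calcium dye for 2 h at 37 C; compounds pre-incubated 5 min at room temperature before TRH challenge at 1 nM final. Intracellular calcium fluorescence read kinetically for 3 min; 15 concentrations in triplicate.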
Sequence of Thyrotropin-releasing hormone receptor (Homo sapiens) (P34981 whole entry, looked up): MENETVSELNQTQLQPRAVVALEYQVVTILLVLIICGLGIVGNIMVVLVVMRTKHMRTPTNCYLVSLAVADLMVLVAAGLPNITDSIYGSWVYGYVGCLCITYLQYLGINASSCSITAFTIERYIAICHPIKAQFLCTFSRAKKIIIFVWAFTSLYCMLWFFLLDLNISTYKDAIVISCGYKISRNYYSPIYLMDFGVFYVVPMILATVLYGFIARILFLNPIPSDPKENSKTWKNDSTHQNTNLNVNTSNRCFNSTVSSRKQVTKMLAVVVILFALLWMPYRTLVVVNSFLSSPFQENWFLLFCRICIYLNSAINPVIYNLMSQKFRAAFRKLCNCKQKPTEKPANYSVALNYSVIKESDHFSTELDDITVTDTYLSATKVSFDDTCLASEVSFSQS

The target is the same in experiment [16]. Description: qHTS assay to identify small molecule agonists of the thyrotropin-releasing hormone receptor (TRHR) signaling pathway (AID 1346891; calls by dose curve; note: series mostly up to about 58 µM). The method, boiled down: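 In 1536-format, 1500 TRHR-Hek293 cells per well grew 18 h, took up calcium dye for 2 h at 37 °C, received compound, and were read kinetically; 15-point titrations, triplicates.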
Experiment [17] addresses Cytochrome P450 2D6 (Homo sapiens) (UniProt P10635). Put plainly: Cytochrome P450 Family 2 Subfamily D Member 6 (CYP2D6) small molecule antagonists: luciferase reporter qHTS assay (AID 1671196). Note: series mostly up to about 120 µM; nearly all actives have a fitted effect of over 50% in size. The method, boiled down:
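Cell-free P450-Glo system: CYP2D6 with proluciferin substrate was pre-incubated with compound for 10 min, then reacted with NADPH regeneration for 1 h at room temperature. Luciferin product was detected after 20 min, and data were reported as relative luminescence units.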

Experiment [18] deals with Nuclear receptor subfamily 1 group I member 2 (Rattus norvegicus) (UniProt Q9R1A7). Put plainly: Rat pregnane X receptor (rPXR) activation by small molecules, qHTS assay (AID 1346983). Note: nearly all actives have a fitted effect of over 20% in size. As to conditions: rPXR luciferase reporter cells, One-Glo luminescence, 24 h; max activation: hits give high values. Summed up: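 Cell-based rPXR activation assay: rPXR cells, 2,000 per well, rested 5hr at 37 C, then exposed to compounds in DMSO for 24 hr at 37 C. Luciferase activity read by One-Glo luminescence after 30 min at room temperature.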
Sequence of Nuclear receptor subfamily 1 group I member 2 (Rattus norvegicus) (Q9R1A7 whole entry, looked up): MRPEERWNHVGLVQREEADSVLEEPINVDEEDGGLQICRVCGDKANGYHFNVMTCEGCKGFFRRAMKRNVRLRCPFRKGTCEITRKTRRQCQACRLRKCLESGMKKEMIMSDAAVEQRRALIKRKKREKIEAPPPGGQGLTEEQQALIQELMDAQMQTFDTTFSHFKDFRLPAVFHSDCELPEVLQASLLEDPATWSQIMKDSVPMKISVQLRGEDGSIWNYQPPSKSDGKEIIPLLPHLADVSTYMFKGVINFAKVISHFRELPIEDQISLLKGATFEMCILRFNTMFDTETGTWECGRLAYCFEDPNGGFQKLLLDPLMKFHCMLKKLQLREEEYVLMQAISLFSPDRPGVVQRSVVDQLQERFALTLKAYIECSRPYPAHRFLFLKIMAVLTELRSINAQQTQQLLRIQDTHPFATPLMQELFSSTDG

In experiment [19] the target is Nuclear receptor subfamily 1 group I member 2 (Homo sapiens) (UniProt O75469). Description: CYP3A4 induction through human pregnane X receptor (PXR) by small molecules, qHTS assay (AID 1346984). Note: nearly all actives have a fitted effect of over 40% in size. The method, boiled down: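 DPX-2 HepG2 cells carrying a PXR response element and CYP3A4-promoter luciferase construct, treated with compounds 24 hr at 37C. Then P450-Glo CYP3A4 Luciferin-IPA substrate (3uM final) for 3 hr at 37C, One-Glo added, luminescence read.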

The target is the same in experiment [20]. Put plainly: Human pregnane X receptor (PXR) activation by small molecules, qHTS assay (AID 1346985). Note: nearly all actives have a fitted effect of over 40% in size. Summed up: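 DPX-2 cells (HepG2 co-transfected with a PXR response element and a CYP3A4-promoter luciferase construct) were seeded at 2,000 per well, rested 5 hr at 37C, then exposed to DMSO-dissolved compounds for 24 hr. Activation was read as luciferase luminescence.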
% is set by controls: 0 for no effect and ±100 for the full control effect.

Sequence of Cytochrome P450 2D6 (Homo sapiens) (P10635 whole entry, looked up): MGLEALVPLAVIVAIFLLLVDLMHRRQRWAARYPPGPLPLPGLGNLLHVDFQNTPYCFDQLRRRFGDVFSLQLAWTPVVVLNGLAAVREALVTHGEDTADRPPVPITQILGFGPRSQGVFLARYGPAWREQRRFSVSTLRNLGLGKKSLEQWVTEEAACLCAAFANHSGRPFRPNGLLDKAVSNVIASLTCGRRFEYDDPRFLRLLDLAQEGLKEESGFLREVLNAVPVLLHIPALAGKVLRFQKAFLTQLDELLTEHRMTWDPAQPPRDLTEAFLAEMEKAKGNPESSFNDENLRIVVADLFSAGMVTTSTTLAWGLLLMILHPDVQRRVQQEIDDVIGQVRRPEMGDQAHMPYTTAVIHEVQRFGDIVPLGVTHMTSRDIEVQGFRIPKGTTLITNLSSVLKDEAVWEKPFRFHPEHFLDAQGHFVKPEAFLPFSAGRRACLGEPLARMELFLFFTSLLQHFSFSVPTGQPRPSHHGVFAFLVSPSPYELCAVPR

For `Cc1cccc(C)n1`, the compound was classed as inactive in experiment [1]. Also, the Potency result in [2], in [3], in experiment [4], in [5], in experiment [6] and in experiment [7] was “inactive” throughout. In addition, the Potency entry in experiment [8], in experiment [9], in experiment [10], in experiment [11], in [12] and in [13] was “inactive” throughout. Also, in [14], the Potency result was “inactive”.
As to `Cc1cn[nH]c1`, in experiment [1], the call was inactive. Further, the Potency entry in [2], in [3], in experiment [4], in experiment [5], in experiment [6] and in [7] was “inactive” in each case. The Potency result in experiment [8], in [9], in [10], in experiment [11] and in experiment [12] was “inactive” each time.
Turning to `Cc1occc1SSc1ccoc1C`, the call in [1] was inactive. Also, the Potency result in [2], in experiment [3], in experiment [4], in [5], in [6] and in experiment [7] was “inactive” in each case. The Potency result in experiment [15], in experiment [16], in experiment [8], in experiment [9], in experiment [11] and in experiment [12] was “inactive” in each case. Further, the Potency entry in experiment [17] and in [14] was “inactive” each time.
On to `CC(=O)C=O`, for which, in experiment [1], the compound was called inactive. Moreover, the Potency entry in experiment [2], in [3], in [4], in [5], in [6] and in experiment [7] was “inactive” in each case. Also, the Potency entry in [8], in experiment [9], in experiment [10], in experiment [11], in [12] and in experiment [13] was “inactive” throughout. The Potency result in [17] and in experiment [14] was “inactive” in each case.
`Cc1cccc(N(C)C)c1`: in experiment [1], the outcome was inactive. Besides, the Potency entry in experiment [2], in experiment [3], in [4], in experiment [5], in experiment [6] and in experiment [7] was “inactive” each time. The Potency entry in [8], in [9], in experiment [10], in [11], in experiment [12] and in experiment [13] was “inactive” each time. In addition, the Potency entry in experiment [17] was “inactive”.
With `OCCC(O)CO` (stereo not drawn), in experiment [1], the compound was classed as inactive. Besides, the Potency entry in [2], in experiment [3], in experiment [4], in experiment [5], in experiment [6] and in experiment [7] was “inactive” each time. The Potency entry in experiment [15], in [8], in experiment [9], in [10], in experiment [11] and in experiment [13] was “inactive” each time. Further, the Potency entry in experiment [14] is “inactive”.
As to `COc1cccc(O)c1`, the compound was called inactive in [1]. The Potency entry in experiment [2], in experiment [3], in experiment [4], in experiment [5], in experiment [6] and in [7] was “inactive” in each case. Moreover, the Potency entry in experiment [15], in [8], in experiment [9], in experiment [10], in experiment [11] and in [12] was “inactive” in each case. Moreover, the Potency entry in [13], in [17] and in experiment [14] was “inactive” throughout.
With `CCCCOc1ccc(C(=O)CCN2CCCCC2)cc1`, the compound was called inactive in [1]. Besides, the Potency result in experiment [2], in [3], in [4], in experiment [5], in [6] and in [7] was “inactive” in each case. Also, the Potency result in [15], in experiment [16], in experiment [9], in experiment [11], in [12] and in experiment [19] was “inactive” in each case. The Potency result in experiment [20] was “inactive”. The Potency is 29.8 µM (active) in experiment [10] and 6.68 µM (active) in experiment [13]. Also, the max activation in [18] is -1.67%.
Regarding `CCc1cccc(C)c1`, in experiment [1], the call was inactive. The Potency result in [2], in [3], in [4], in experiment [5], in experiment [6] and in experiment [7] was “inactive” each time. Moreover, the Potency entry in experiment [16], in [8], in experiment [9], in experiment [10], in experiment [11] and in experiment [12] was “inactive” throughout. In addition, the Potency result in [13], in [17] and in experiment [14] was “inactive” each time.
